Experimental data taken from PubChem BioAssay AID1479144 (National Center for Advancing Translational Sciences (NCATS), 2020).
Records with an inconclusive call do not appear. Values without a mark were called inactive. Calls of active or inactive are those of the source. The call rests on the fitted dose curve.

Assay: Confirmatory qHTS for Vero E6 cytotoxicity: counterscreen for inhibitors of SARS-S pseudo-typed particle cell entry
Conditions: cell viability; series mostly up to 57.1 µM; activity change, negative = cytotoxicity: at the top concentration

SMILES	activity change, negative = cytotoxicity	Potency
Cc1nnc(C(=O)NC(C)(C)c2nc(C(=O)NCc3ccc(F)cc3)c(O)c(=O)n2C)o1	3.68%	–
CC(C)OC(=O)[C@H](C)N[P@](=O)(CO[C@H](C)Cn1cnc2c(N)ncnc21)Oc1ccccc1	0%	–
CC(=O)N1CCN(c2ccc(OC[C@H]3CO[C@](Cn4ccnc4)(c4ccc(Cl)cc4Cl)O3)cc2)CC1	-20.5%	–
CN1CCC(=C2c3ccccc3C=Cc3ccccc32)CC1	0%	–
N#CC(c1ccc(Cl)cc1)c1c(Cl)cc(-n2ncc(=O)[nH]c2=O)cc1Cl (configuration not stated)	–	24.1 µM (active)
CN1CC[C@H](CN2c3ccccc3Sc3ccccc32)C1	-9.59%	–
CCCCCCCCCCCCCC[n+]1ccc(C)cc1	–	4.29 µM (active)
C[C@H]1[C@H](OC(=O)CCC(=O)O)O[C@@H]2O[C@@]3(C)CC[C@H]4[C@H](C)CC[C@@H]1[C@@]24OO3	-12.5%	–
CCCCCCCCCCCC[n+]1ccc2ccccc2c1	–	3.83 µM (active)
Oc1c(Cl)cc(Cl)c(Cl)c1Cc1c(O)c(Cl)cc(Cl)c1Cl	–	4.82 µM (active)
CN(C)CCOC(c1ccccc1)c1ccc(Br)cc1 (configuration not stated)	-3.96%	–
C=CC(=O)Nc1cc(Nc2nccc(-c3cn(C)c4ccccc34)n2)c(OC)cc1N(C)CCN(C)C	–	13.6 µM (active)
O=C(O)c1cc(O)c2c(c1)[C@H]([C@H]1c3cc(C(=O)O)cc(O)c3C(=O)c3c(O[C@@H]4O[C@H](CO)[C@@H](O)[C@H](O)[C@H]4O)cccc31)c1cccc(O[C@@H]3O[C@H](CO)[C@@H](O)[C@H](O)[C@H]3O)c1C2=O	3.1% [at 33 µM]	–
CC(C)C[C@H](NC(=O)[C@H](CCc1ccccc1)NC(=O)CN1CCOCC1)C(=O)N[C@@H](Cc1ccccc1)C(=O)N[C@@H](CC(C)C)C(=O)[C@@]1(C)CO1	–	0.681 µM (active)
CN1CCCCC1CCN1c2ccccc2Sc2ccc(S(C)=O)cc21 (configuration not stated)	-13.1%	–
CCCCc1oc2ccccc2c1C(=O)c1cc(I)c(OCCN(CC)CC)c(I)c1	0%	–

SMILES	activity change, negative = cytotoxicity	Potency
O=c1[nH]c(=O)n([C@H]2C[C@H](O)[C@@H](CO)O2)cc1C(F)(F)F	-5.43%	–
CC(C)(C)C(=O)OCOP(=O)(COCCn1cnc2c(N)ncnc21)OCOC(=O)C(C)(C)C	-6.28%	–
CC[C@@]1(O)C(=O)OCc2c1cc1n(c2=O)Cc2cc3c([N+](=O)[O-])cccc3nc2-1	–	3.93 µM (active)
COc1ccc(Cc2nccc3cc(OC)c(OC)cc23)cc1OC	-9.35%	–
CC(CN(C)C)CN1c2ccccc2CCc2ccccc21 (configuration not stated)	-18.4%	–
N=C(N)c1ccc(OCCCCCOc2ccc(C(=N)N)cc2)cc1	–	21.5 µM (active)
CCCCCCCCCCCCOCCOCCOCCOCCOCCOCCOCCOCCOCCO	-16.9%	–
C=CC1(C)CC(=O)C2(O)C(C)(O1)C(OC(C)=O)C(OC(=O)CCN(C)C)C1C(C)(C)CCC(O)C12C (configuration not stated)	-12.4%	–
CC(C)(C)NCC(O)COc1ccccc1C1CCCC1 (configuration not stated)	-11.2%	–
COC(=O)C1=C(C)NC(C)=C(C(=O)OCC(C)C)C1c1ccccc1[N+](=O)[O-] (configuration not stated)	–	27.1 µM (active)
Cc1cn([C@H]2C[C@H](N=[N+]=[N-])[C@@H](CO)O2)c(=O)[nH]c1=O	-4.49%	–
CCCCCCNC(=O)n1cc(F)c(=O)[nH]c1=O	0%	–
COc1cc2c(cc1Cc1cccc(Cl)c1F)c(=O)c(C(=O)O)cn2[C@H](CO)C(C)C	0%	–
OCCN1CCN(CC/C=C2/c3ccccc3Sc3ccc(C(F)(F)F)cc32)CC1	-23.7%	–
CN1CCC[C@@H]1CCO[C@](C)(c1ccccc1)c1ccc(Cl)cc1	-11.2%	–
CC(C)OC(=O)OCOP(=O)(CO[C@H](C)Cn1cnc2c(N)ncnc21)OCOC(=O)OC(C)C	-16.5%	–
